Our source for the growth values is PubChem BioAssay (NCI).

Compounds without any hit were thinned out: in the full panel of roughly 83,000, 20% have a hit.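 Cells were grown in 96-well plates and exposed to the test compound at a single concentration for 48 hours; results are reported as percent growth, with values below 10 considered active.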 Values without a mark were called inactive. Active and inactive are the calls of the source.

Among the test systems are NCI-H23 lung; NCI-H226 lung; NCI-H322M lung; HOP-62 NSCLC; NCI-H460 lung; A549/ATCC NSCLC; 786-0 renal; COLO 205 colon.
Holding throughout (test): NCI-60 one-dose screen, 48 h (100 = growth as untreated, 0 = no growth, -100 = all killed)
Conditions in all cases: 10 µM unless noted

For the compound `CC(C)(CNC1CCCCC1)OC(=O)c1ccccc1`, the growth in the test with NCI-H23 lung is 107%; with NCI-H226 lung, 97.8%; in the test with NCI-H322M lung it was 103%; in the test on HOP-62 NSCLC it was 102%; with NCI-H460 lung, 106%; in the test on A549/ATCC NSCLC it was 108%. The growth in the test with 786-0 renal was 100%; in the test with COLO 205 colon it was 104%.
Turning to `O=C(O)COc1ccc([N+](=O)[O-])cc1Cl`, the growth in the test with NCI-H23 lung is 108%; in the test on NCI-H226 lung it was 108%; with NCI-H322M lung, 99.8%; with HOP-62 NSCLC it was 90.5%; in the test with NCI-H460 lung, 108%; in the test on A549/ATCC NSCLC it was 100%. Besides, the results for the growth in the test on 786-0 renal and in the test on COLO 205 colon were 98.7% and 110%, respectively.
As to `COC(=O)C(C(=O)OC)C(Br)C(Br)C(Br)c1ccccc1` (configuration not stated), the growth was 108% in the test with NCI-H23 lung; 96.5% in the test with NCI-H226 lung; 113% with NCI-H322M lung; 144% in the test on HOP-62 NSCLC; 108% in the test on NCI-H460 lung; 96% with A549/ATCC NSCLC. The growth with 786-0 renal is 96.3%; in the test with COLO 205 colon, 71.2%.
As to `CCOC(=O)c1sc(NS(=O)(=O)c2ccccc2)nc1C`, the growth is 109% in the test on NCI-H23 lung; 106% in the test on NCI-H226 lung; 122% in the test on NCI-H322M lung; -99.5% (active) with HOP-62 NSCLC; 109% with NCI-H460 lung; 103% with A549/ATCC NSCLC. Besides, the growth with 786-0 renal was 89.4%; with COLO 205 colon, 120%.
As for `CCC(C)CC(N)O` (configuration not stated), the growth was 105% in the test with NCI-H23 lung; 98% in the test with NCI-H226 lung; 116% in the test on NCI-H322M lung; 122% in the test on HOP-62 NSCLC; 108% in the test on NCI-H460 lung; 106% with A549/ATCC NSCLC. In addition, the growth in the test with 786-0 renal is 105%; with COLO 205 colon it was 109%.
For the compound `CSCc1ncc(-c2ccc(C(F)(F)F)cc2)c(NC2CCCCCC2)n1`, the growth with NCI-H23 lung is 65.9% [25 µM]; with NCI-H226 lung, 87.5% [25 µM]; in the test with NCI-H322M lung, 97.9% [25 µM]; in the test with HOP-62 NSCLC it was 98.6% [25 µM]; in the test with NCI-H460 lung, 49.8% [25 µM]; in the test with A549/ATCC NSCLC it was 68.3% [25 µM]. Moreover, the figures for the growth in the test with 786-0 renal and in the test on COLO 205 colon were 66.4% [25 µM] and 95% [25 µM], respectively.
As for `COc1ccc2c(c1)cn1c3ccc(O)cc3[nH]c(=O)c21`, the growth is 23.3% in the test with NCI-H23 lung; 45.9% in the test with NCI-H226 lung; 41.1% in the test with NCI-H322M lung; 25.8% in the test with HOP-62 NSCLC; -52.4% (active) in the test on NCI-H460 lung; 26.8% in the test with A549/ATCC NSCLC. The growth is 22.9% in the test with 786-0 renal and 4.21% (active) in the test with COLO 205 colon.
Consider `CCn1cnc(C[C@H](NC(=O)[C@@H](NC(=O)Nc2cc(C(F)(F)F)cc(C(F)(F)F)c2)C(C)C)C(=O)OC)c1`, for which the growth in the test with NCI-H23 lung was -78.8% [100 µM] (active); in the test on NCI-H226 lung, -55.6% [100 µM] (active); in the test with NCI-H322M lung it was -95.9% [100 µM] (active); in the test with HOP-62 NSCLC it was -97.9% [100 µM] (active); with NCI-H460 lung, -43.2% [100 µM] (active); in the test with A549/ATCC NSCLC, -71.4% [100 µM] (active). Also, the figures for the growth with 786-0 renal and with COLO 205 colon were -87.5% [100 µM] (active) and -94.1% [100 µM] (active), respectively.
For the compound `O=Nc1ccc(O)c2ccccc12`, the growth with NCI-H23 lung was -9.22% (active); in the test on NCI-H226 lung, 101%; in the test with NCI-H322M lung, 106%; in the test on HOP-62 NSCLC it was 38.4%; in the test with NCI-H460 lung, 96.7%; in the test with A549/ATCC NSCLC, 41.6%. Moreover, the values for the growth in the test with 786-0 renal and in the test with COLO 205 colon were 77.7% and 21.9%, respectively.
For the compound `[N-]=[N+]=Nc1ncc(-c2ccc(C(F)(F)F)cc2)c(NC2CCCCCC2)n1`, the growth is 38% [100 µM] in the test on NCI-H23 lung; 60.3% [100 µM] in the test on NCI-H226 lung; 47.6% [100 µM] in the test on NCI-H322M lung; 69.9% [100 µM] in the test with HOP-62 NSCLC; 18.4% [100 µM] in the test with NCI-H460 lung; 23.6% [100 µM] in the test on A549/ATCC NSCLC. Further, the values for the growth with 786-0 renal and in the test with COLO 205 colon were 38.1% [100 µM] and 36.3% [100 µM], respectively.
On to `O=C(CCC(=O)N(CCO)CCO)N(CCO)CCO`, for which the growth in the test on NCI-H23 lung is 108%; in the test with NCI-H226 lung, 105%; in the test on NCI-H322M lung it was 96%; in the test on HOP-62 NSCLC, 102%; in the test on NCI-H460 lung it was 116%; in the test on A549/ATCC NSCLC, 105%. In addition, the growth with 786-0 renal was 96.4%; in the test on COLO 205 colon it was 98.4%.
With `C=C[C@]1(C)C=C2C(=O)[C@@]3(O)OC[C@@]4(CCCC(C)(C)C43O)C2(O)C(O)C1` (some centres not stated), the growth was 80.1% in the test with NCI-H23 lung; 81.4% with NCI-H226 lung; 108% in the test with NCI-H322M lung; 107% with HOP-62 NSCLC; 82.5% in the test with NCI-H460 lung; 76.4% in the test with A549/ATCC NSCLC. For the same compound, the growth in the test with 786-0 renal is 38.2%; in the test with COLO 205 colon, 9.48% (active).
Take `NCCCOc1cc2ccccc2cc1C(=O)Nc1ccc(Cl)cc1OC(=O)c1cc2ccccc2cc1OCCCN`: the growth is -72.2% (active) in the test on NCI-H23 lung; -57.6% (active) with NCI-H226 lung; -69.3% (active) in the test on NCI-H322M lung; -92.3% (active) in the test on HOP-62 NSCLC; -89.7% (active) with NCI-H460 lung; -94.3% (active) in the test on A549/ATCC NSCLC. For the same compound, the growth in the test with 786-0 renal was -86.2% (active); with COLO 205 colon, -90.8% (active).
Take `C/C(=C\c1ccc2ccccc2c1)[N+](=O)[O-]`: the growth in the test with NCI-H23 lung was 74.6%; with NCI-H226 lung, 67%; in the test with NCI-H322M lung, 78.2%; in the test with HOP-62 NSCLC, 98.7%; with NCI-H460 lung, 98.8%; in the test with A549/ATCC NSCLC, 97.3%. Moreover, the growth with 786-0 renal was -62.9% (active); with COLO 205 colon, -26.9% (active).
